{"source": "PubChem BioAssay (NCI)", "note": "About 83,000 compounds went through this panel and 20% of them were active in at least one assay; those are over-represented in the sample as a whole.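 Testing used 96-well plates and a 48-hour single-concentration exposure. Example: -40 means 40% of the starting cells died.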 Unmarked numbers belong to inactive results. The source made the active and inactive calls. The calls were made as follows: active = growth percent below 10; inactive = the rest."}
{"tested_on": "MALME-3M melanoma", "test": "NCI-60 one-dose screen, 48 h (100 = growth as untreated, 0 = no growth, -100 = all killed)", "settings": "10 µM unless noted"}
{"smiles": "COc1cc(NC(=O)CSc2nc3ccc(Cl)cc3c(=O)n2-c2ccc(F)cc2)cc(OC)c1OC", "growth": "85.8%"}
{"smiles": "Cc1ccc(C(=O)Nc2ccc(CN3CCN(C)CC3)c(C(F)(F)F)c2)cc1C#Cc1cnc(N)c2ccc(F)cc12", "growth": "-88.4% (active)"}
{"smiles": "FC(F)(F)c1cccc(-c2[nH]ncc2-c2nnnn2-c2ccccc2)c1", "growth": "61.6%"}
{"smiles": "COc1cc(CCNc2cnc3cc(N)cc(N)c3n2)cc(OC)c1", "growth": "146%"}
{"smiles": "CCOC(=O)CNS(=O)(=O)CC(=O)c1ccccc1", "growth": "83%"}
{"smiles": "O=C(Nc1ccc(Cl)cn1)C1(c2ccccc2)CCCCC1", "growth": "112%"}
{"smiles": "Brc1c(-c2ccncc2)nc2n1CCS2", "growth": "114%"}
{"smiles": "O=C(Nc1cccc(Cn2c(=O)[nH]c3ccc(Oc4ncccn4)cc3c2=O)c1)c1ccc(Cl)cc1", "growth": "41%"}
{"smiles": "CC(=O)c1cc(Nc2cc(C)nc(N)n2)cc(C(C)=O)c1", "growth": "45.3%"}
{"smiles": "O=C(Nc1cccc(Cn2c(=O)[nH]c3ccc(Oc4ncccn4)cc3c2=O)c1)c1cc(Cl)cc(Cl)c1", "growth": "30.5%"}
{"smiles": "C=C1CCC2C3(C)COC(c4ccccc4)OC3CCC2(C)C1C/C=C1/C(=O)OCC1O", "note": "(stereo not drawn)", "growth": "99.8%"}
{"smiles": "CC(C)(C)OC(=O)N1C/C(=C\\c2ccccc2)C(=O)/C(=C/c2ccccc2)C1", "growth": "113%"}
{"smiles": "Nc1cc(N)c2nc(-c3ccccc3)c(NCCc3ccc(Cl)c(Cl)c3)nc2c1", "growth": "-93.3% (active)"}
{"smiles": "O=C(Nn1cnc2ccccc21)N1CCCC1", "growth": "92.2%"}
{"smiles": "O=C(Nc1cccc(Cn2c(=O)[nH]c3ccc(Oc4ncccn4)cc3c2=O)c1)c1cccc(F)c1", "growth": "97.2%"}
{"smiles": "O=C1NCCN1/N=C/c1c(Cl)nc2n1CCS2", "growth": "91.7%"}
{"smiles": "CC(=O)N1N=C(c2ccc(Cl)cc2)CC1c1cn(-c2ccccc2)nc1-c1ccc([N+](=O)[O-])cc1", "note": "(stereo not drawn)", "growth": "92%"}
{"smiles": "Cc1c([C@H](C(Cl)Cl)[C@H](O)[C@H]2C[C@H](C)C(=O)O2)ccc2c1C(=O)[C@H]1[C@H]2C[C@@H](Br)[C@@]23O[C@@H](CO[C@H]2O)CC13C", "note": "(stereo partly drawn)", "growth": "77.9%"}
{"smiles": "CCCCCC(=C/c1ccccc1)/C=N/N=C(N)N", "growth": "37%"}
{"smiles": "COc1cc2oc(-c3ccc(NC(=O)c4ccccc4)cc3)cc(=O)c2c(OC)c1OC", "growth": "74.8%"}
{"smiles": "N#Cc1c(N)nc(Nc2nc3ccccc3[nH]2)nc1-c1ccc(Cl)cc1", "growth": "125%"}
{"smiles": "COc1cc(N)c2nccc(C)c2c1OC", "growth": "95.8%"}
{"smiles": "Cc1ccc(C(=O)NN)cc1", "growth": "117%"}
{"smiles": "COc1cc(OC)c2c(=O)cc(-c3ccccc3)oc2c1", "growth": "97.2%"}
{"smiles": "C/C=C(/C)C(=O)OC1C=C(CO)C(=O)C(OC(=O)/C(C)=C\\C)C1C(C)C", "note": "(stereo not drawn)", "growth": "-91.2% (active)"}
{"smiles": "Cc1nn(-c2ccccc2)c(N)c1N=C1NC(=O)/C(=C/c2ccc(Cl)cc2)S1", "growth": "87.4%"}
{"smiles": "COCC(=O)NNc1[nH]c(-c2ccc(OC)cc2)cc1C#N", "growth": "112%"}
{"smiles": "Cc1ncc(C(=O)Nc2ccc(CN3CCN(C)CC3)c(C(F)(F)F)c2)cc1C#Cc1cnc(NC2CC2)c2ncccc12", "growth": "-88.5% (active)"}
{"smiles": "CCCOC(=O)c1c(C)n(C)c2scc[n+]12", "growth": "92.5%"}
{"smiles": "Cc1ccc2c(O)c(O)cc(NC(C)CCCN)c2n1", "note": "(stereo not drawn)", "growth": "81.6%"}
{"smiles": "CC(=O)N(N=O)c1ccc([N+](=O)[O-])cc1Cl", "growth": "58.9%"}
{"smiles": "Cc1ccc2c(c1)C(=O)CCS2", "growth": "85%"}
{"smiles": "O=C(O)/C(Br)=C/c1c[nH]c2ccc(Br)cc12", "growth": "106%"}
{"smiles": "COc1ccc(-n2nnnc2-c2cn[nH]c2C(F)(F)F)cc1", "growth": "107%"}
{"smiles": "COc1ccc(C2C3(C#N)C(N)=NC(=C(C#N)C#N)C23C#N)cc1OC", "note": "(stereo not drawn)", "growth": "112%"}
{"smiles": "CCOC(=O)c1cc(-c2ccc(OC)cc2)[nH]c1NNC(=O)CCOC", "growth": "98.4%"}
{"smiles": "O=C(NCCCl)Nc1nccnc1OCc1ccc(F)cc1", "growth": "148%"}
{"smiles": "CC1=C(C)C(=O)C(C(C)C2=C(C)C(=O)C(C)=C(C)C2=O)=C(C)C1=O", "growth": "119%"}
{"smiles": "COc1cc(NC(C)CCCN)c2nccc(C)c2c1OC", "note": "(stereo not drawn)", "growth": "104%"}
{"smiles": "COc1cc2c(c(OC)c1OC)C(=O)CC(c1cccc(C(=O)Nc3cccc(Br)c3)c1)O2", "note": "(stereo not drawn)", "growth": "85%"}
{"tested_on": "MDA-MB-231 breast", "test": "NCI-60 one-dose screen, 48 h (100 = growth as untreated, 0 = no growth, -100 = all killed)", "settings": "10 µM unless noted"}
{"smiles": "COc1cc(NC(=O)CSc2nc3ccc(Cl)cc3c(=O)n2-c2ccc(F)cc2)cc(OC)c1OC", "growth": "64.7%"}
{"smiles": "Cc1ccc(C(=O)Nc2ccc(CN3CCN(C)CC3)c(C(F)(F)F)c2)cc1C#Cc1cnc(N)c2ccc(F)cc12", "growth": "-90.7% (active)"}
{"smiles": "FC(F)(F)c1cccc(-c2[nH]ncc2-c2nnnn2-c2ccccc2)c1", "growth": "41%"}
{"smiles": "COc1cc(CCNc2cnc3cc(N)cc(N)c3n2)cc(OC)c1", "growth": "96.7%"}
{"smiles": "CCOC(=O)CNS(=O)(=O)CC(=O)c1ccccc1", "growth": "97.3%"}
{"smiles": "O=C(Nc1ccc(Cl)cn1)C1(c2ccccc2)CCCCC1", "growth": "87.7%"}
{"smiles": "Brc1c(-c2ccncc2)nc2n1CCS2", "growth": "101%"}
{"smiles": "O=C(Nc1cccc(Cn2c(=O)[nH]c3ccc(Oc4ncccn4)cc3c2=O)c1)c1ccc(Cl)cc1", "growth": "53.6%"}
{"smiles": "CC(=O)c1cc(Nc2cc(C)nc(N)n2)cc(C(C)=O)c1", "growth": "106%"}
{"smiles": "O=C(Nc1cccc(Cn2c(=O)[nH]c3ccc(Oc4ncccn4)cc3c2=O)c1)c1cc(Cl)cc(Cl)c1", "growth": "39.3%"}
{"smiles": "C=C1CCC2C3(C)COC(c4ccccc4)OC3CCC2(C)C1C/C=C1/C(=O)OCC1O", "note": "(stereo not drawn)", "growth": "89.4%"}
{"smiles": "CC(C)(C)OC(=O)N1C/C(=C\\c2ccccc2)C(=O)/C(=C/c2ccccc2)C1", "growth": "79.9%"}
{"smiles": "Nc1cc(N)c2nc(-c3ccccc3)c(NCCc3ccc(Cl)c(Cl)c3)nc2c1", "growth": "-71.1% (active)"}
{"smiles": "O=C(Nn1cnc2ccccc21)N1CCCC1", "growth": "94.2%"}
{"smiles": "O=C(Nc1cccc(Cn2c(=O)[nH]c3ccc(Oc4ncccn4)cc3c2=O)c1)c1cccc(F)c1", "growth": "74.7%"}
{"smiles": "O=C1NCCN1/N=C/c1c(Cl)nc2n1CCS2", "growth": "130%"}
{"smiles": "CC(=O)N1N=C(c2ccc(Cl)cc2)CC1c1cn(-c2ccccc2)nc1-c1ccc([N+](=O)[O-])cc1", "note": "(stereo not drawn)", "growth": "104%"}
{"smiles": "Cc1c([C@H](C(Cl)Cl)[C@H](O)[C@H]2C[C@H](C)C(=O)O2)ccc2c1C(=O)[C@H]1[C@H]2C[C@@H](Br)[C@@]23O[C@@H](CO[C@H]2O)CC13C", "note": "(stereo partly drawn)", "growth": "4.9% (active)"}
{"smiles": "COc1cc2oc(-c3ccc(NC(=O)c4ccccc4)cc3)cc(=O)c2c(OC)c1OC", "growth": "74.9%"}
{"smiles": "N#Cc1c(N)nc(Nc2nc3ccccc3[nH]2)nc1-c1ccc(Cl)cc1", "growth": "106%"}
{"smiles": "COc1cc(N)c2nccc(C)c2c1OC", "growth": "91.2%"}
{"smiles": "COc1cc(OC)c2c(=O)cc(-c3ccccc3)oc2c1", "growth": "97%"}
{"smiles": "C/C=C(/C)C(=O)OC1C=C(CO)C(=O)C(OC(=O)/C(C)=C\\C)C1C(C)C", "note": "(stereo not drawn)", "growth": "-61.2% (active)"}
{"smiles": "Cc1nn(-c2ccccc2)c(N)c1N=C1NC(=O)/C(=C/c2ccc(Cl)cc2)S1", "growth": "105%"}
{"smiles": "COCC(=O)NNc1[nH]c(-c2ccc(OC)cc2)cc1C#N", "growth": "102%"}
{"smiles": "Cc1ncc(C(=O)Nc2ccc(CN3CCN(C)CC3)c(C(F)(F)F)c2)cc1C#Cc1cnc(NC2CC2)c2ncccc12", "growth": "-97.3% (active)"}
{"smiles": "CCCOC(=O)c1c(C)n(C)c2scc[n+]12", "growth": "80.1%"}
{"smiles": "Cc1ccc2c(O)c(O)cc(NC(C)CCCN)c2n1", "note": "(stereo not drawn)", "growth": "57.2%"}
{"smiles": "CC(=O)N(N=O)c1ccc([N+](=O)[O-])cc1Cl", "growth": "58.9%"}
{"smiles": "Cc1ccc2c(c1)C(=O)CCS2", "growth": "94.2%"}
{"smiles": "O=C(O)/C(Br)=C/c1c[nH]c2ccc(Br)cc12", "growth": "102%"}
{"smiles": "COc1ccc(-n2nnnc2-c2cn[nH]c2C(F)(F)F)cc1", "growth": "83.4%"}
{"smiles": "COc1ccc(C2C3(C#N)C(N)=NC(=C(C#N)C#N)C23C#N)cc1OC", "note": "(stereo not drawn)", "growth": "93.2%"}
{"smiles": "CCOC(=O)c1cc(-c2ccc(OC)cc2)[nH]c1NNC(=O)CCOC", "growth": "95%"}
{"smiles": "O=C(NCCCl)Nc1nccnc1OCc1ccc(F)cc1", "growth": "87.6%"}
{"smiles": "CC1=C(C)C(=O)C(C(C)C2=C(C)C(=O)C(C)=C(C)C2=O)=C(C)C1=O", "growth": "94.2%"}
{"smiles": "COc1cc(NC(C)CCCN)c2nccc(C)c2c1OC", "note": "(stereo not drawn)", "growth": "59.5%"}
{"smiles": "COc1cc2c(c(OC)c1OC)C(=O)CC(c1cccc(C(=O)Nc3cccc(Br)c3)c1)O2", "note": "(stereo not drawn)", "growth": "63.7%"}
